The record followed here is PubChem BioAssay (EPA / NIEHS).

Several values for one entry are separate records, joined by “and”; a condition that tells them apart may be missing. Identical values can stand only once. Records with an inconclusive call do not appear. Activity calls are given as the source filed them. The calls were made as follows, unless noted: active = hit-call score of the fitted dose curve at least 0.9, where 1 is the maximum; inconclusive = response in the unintended direction; inactive = score below 0.9.

The nature of test [1]: TOX21_p53_BLA_p2_viability: Viability Assessment in the Tox21 HCT-116 p53 Agonism Beta-lactamase Assay, Phase 2 (AID 2283591).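 Also: actives lower the ATP signal meaning cytotoxicity.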 Summed up: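 Cytotoxicity readout: CellTiter-Glo ATP luminescence, 30 min at room temperature, after the beta-lactamase read. Cells were HCT116 exposed 16 h at 37C to compounds pin-transferred at 217-fold dilution from DMSO stocks.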
The target in test [2] is Cellular tumor antigen p53 (Homo sapiens) (UniProt P04637). The experiment in a line: TOX21_p53_BLA_p2_ratio: Tox21 HCT-116 p53 Agonism Beta-lactamase Assay, Ratio, Phase 2 (AID 2283592). Summed up:
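Read-out is the blue/green (460/530 nm, 405 nm excitation) ratio after 2 h CCF4-AM loading, fitted as gain versus DMSO. Compounds, pinned at 217-fold dilution from DMSO stocks, stayed 16 h on HCT-116 beta-lactamase reporter cells seeded 5 h earlier.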

Test [3] is described as follows: TOX21_p53_BLA_p3_viability: Viability Assessment in the Tox21 HCT-116 p53 Agonism Beta-lactamase Assay, Phase 3 (AID 2283593).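 Also: cells exposed to compound for 16 h before reading.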 In a few lines:
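Cellular ATP was quantified by CellTiter-Glo luminescence, read after 30 min at room temperature. Beforehand, HCT116 cells (4000/well) received compound 5 h post-seeding, 217-fold diluted from DMSO, then incubated 16 h at 37C.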

For test [4], the target named is Cellular tumor antigen p53 (Homo sapiens) (UniProt P04637). The experiment in a line: TOX21_p53_BLA_p3_ratio: Tox21 HCT-116 p53 Agonism Beta-lactamase Assay, Ratio, Phase 3 (AID 2283596). Summed up: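 Cells were seeded at 4000/well, rested 5 h at 37C, then dosed with DMSO compound solutions (217-fold dilution) for 16 h. CCF4-AM substrate was loaded for 2 h at room temperature, and the 460/530 nm emission ratio was fitted for gain of signal versus DMSO.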

A short description of test [5]: TOX21_p53_BLA_p4_viability: Viability Assessment in the Tox21 HCT-116 p53 Agonism Beta-lactamase Assay, Phase 4 (AID 2283597).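 Also: hits lower the luminescence signal meaning cytotoxicity.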 In a few lines:
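Cytotoxicity as reduced cellular ATP (CellTiter-Glo luminescence, 30 min room temperature), measured in the same wells following the CCF4 FRET p53 reading. Human HCT-116 cells received compounds in DMSO (217-fold dilution) for 16 h.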

For test [6], the target named is Cellular tumor antigen p53 (Homo sapiens) (UniProt P04637). The experiment in a line: TOX21_p53_BLA_p5_ratio: Tox21 HCT-116 p53 Agonism Beta-lactamase Assay, Ratio, Phase 5 (AID 2283599). Summed up:
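Beta-lactamase reporter ratio (blue 460 nm over green 530 nm, 405 nm excitation) after 2 h CCF4-AM loading, in HCT-116 cells exposed 16 h at 37 C to compounds pinned at 217-fold dilution. Increases relative to DMSO baseline scored.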

A short description of test [7]: TOX21_p53_BLA_p5_viability: Viability Assessment in the Tox21 HCT-116 p53 Agonism Beta-lactamase Assay, Phase 5 (AID 2283600). Summed up: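 Viability came from CellTiter-Glo ATP luminescence, read after 30 min at room temperature. Before this, HCT-116 p53-bla cells (4000/well) had 16 hours of compound exposure at 37C, with DMSO stocks diluted 217-fold on transfer.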

Test [8] has as its target Cellular tumor antigen p53 (Homo sapiens) (UniProt P04637). As to the kind of experiment: TOX21_p53_BLA_p4_ratio: Tox21 HCT-116 p53 Agonism Beta-lactamase Assay, Ratio, Phase 4 (AID 2283601). Summed up:
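Signal is the blue/green (460nm/530nm) ratio of cleaved versus uncleaved CCF4-AM substrate, read after 2 h substrate loading. Cells were HCT116 carrying the p53-responsive beta-lactamase reporter, dosed 16 h at 37C, 5% CO2; CellTiter-Glo measured in parallel.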

Test [9] can be described thus: TOX21_TRB_BLA_Antagonist_Followup_viability: Viability Assessment in the Tox21 Thyroid Hormone Receptor beta Antagonism Beta-lactamase (BLA) Follow-Up Assay (AID 2283961). Summed up:
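ATP-based CellTiter-Glo luminescence (30 min, room temperature) run in the same wells as the TRβ-bla readout. Cells: GeneBLAzer HEK293T expressing GAL4-TRβ LBD, exposed 18 h at 37C to compounds at 11 concentrations in triplicate, stripped-serum medium.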

A short description of test [10]: TOX21_TR_RXR_BLA_Antagonist_Followup_viability: Viability Assessment in the Tox21 Thyroid Hormone Receptor beta Retinoid X Receptor alpha (RXRa) Antagonism Beta-lactamase (BLA) Follow-Up Assay (AID 2283979). Summed up:
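Follow-up compounds (11 concentrations, triplicate) were incubated 16 h at 37C/5% CO2 with HEK293T RXRa-bla cells seeded at 2,500/well in charcoal-stripped-serum medium. ATP content by CellTiter-Glo luminescence gave viability; curves fitted in both directions against DMSO.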

Test [11] addresses PGR (gene 5241) (UniProt P06401). As to the kind of experiment: TOX21_PR_BLA_Followup_Antagonist_ratio: Tox21 HEK293 Progesterone Receptor (PR) Antagonism Beta-lactamase Follow-Up Assay, Ratio (AID 2283934).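 Also: PR-UAS-bla HEK293T cells stimulated with 1 nM R5020 agonist for 16 hr.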 In a few lines: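 Readout is the blue/green (ch2/ch1) substrate cleavage ratio after 2 hours at room temperature, following 16 hr co-treatment of PR-bla HEK293T cells with compound and 1nM promegestone. Multiplexed CellTiter-Glo viability flags cytotoxicity; DMSO baseline.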

The nature of test [12]: TOX21_PR_BLA_Followup_Agonist_viability: Viability Assessment in the Tox21 HEK293 Progesterone Receptor (PR) Agonism Beta-lactamase Follow-Up Assay (AID 2283935).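 Also: signal loss means lower viability so actives are cytotoxic.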 In a few lines:
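Run multiplexed with the beta-lactamase FRET read, this endpoint measures ATP by CellTiter-Glo luminescence (30 min, room temperature). PR-UAS-bla HEK293T cells received compound 6 hr after plating and were then incubated 16 hr at 37C in 2% stripped serum.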

Test [13] can be described thus: TOX21_PR_BLA_Followup_Antagonist_viability: Viability Assessment in the Tox21 HEK293 Progesterone Receptor (PR) Antagonism Beta-lactamase Follow-Up Assay (AID 2283936).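 Also: cells exposed to compound with R5020 agonist for 16 h; hits lower the luminescence signal meaning cytotoxicity.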 In a few lines: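 PR-UAS-bla HEK293T cells in medium with 2% charcoal-stripped FBS were treated with compounds plus R5020 for 16 hr at 37C. After the beta-lactamase read, CellTiter-Glo was added to the same wells and luminescence read after 30 min at room temperature.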

Test [14] concerns the target PGR (gene 5241) (UniProt P06401). The experiment in a line: TOX21_PR_LUC_Followup_Antagonist: Tox21 HEK293 Progesterone Receptor (PR) Antagonism Luciferase Follow-Up Assay (AID 2283938).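 Also: curve fitted upward as signal gain over DMSO baseline despite antagonist label.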 In a few lines: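 Luminescence from ONE-Glo was measured 30 min after reagent addition, following 16 h exposure of HEK293-PR-A-luc cells (3,000/well, plated 5 h earlier) to DMSO-dissolved compounds at 37C; DMSO served as baseline.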

The nature of test [15]: TOX21_PR_LUC_Followup_Agonist_viability: Viability Assessment in the Tox21 HEK293 Progesterone Receptor (PR) Agonism Luciferase Follow-Up Assay (AID 2283941).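 Also: loss of signal means cytotoxicity so actives lower viability.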 Summed up:
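Cytotoxicity counter-readout in the PR-A luciferase reporter line HEK293, with 16 h compound exposure at 37C after cells were cultured in charcoal-stripped serum. Cellular ATP quantified by CellTiter-Glo luminescence.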

A short description of test [16]: CCTE_Harrill_HTTr_Viability_MCF7: CCTE's 6-hour Cell Viability Assessment for the High-Throughput Transcriptomics (HTTr) Platform, in MCF-7 cells cultured in DMEM + 10% fetal bovine serum, Harrill Lab (AID 2284010; active = hit-call score of the fitted dose curve at least 0.9, where 1 is the maximum; inactive = score below 0.9). In a few lines:
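Propidium iodide exclusion, imaged by high-content analysis, gauged viability after a six-hour exposure across eight concentrations. Cells were MCF-7 grown in DMEM with 10% fetal bovine serum; fits run in both directions against DMSO.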

A short description of test [17]: CCTE_Harrill_HTTr_Apoptosis_MCF7: CCTE's 6-hour Apoptosis Assessment for the High-Throughput Transcriptomics (HTTr) Platform, in MCF-7 cells cultured in DMEM + 10% fetal bovine serum, Harrill Lab (AID 2284011; active = hit-call score of the fitted dose curve at least 0.9, where 1 is the maximum; inactive = score below 0.9). In a few lines:
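High-content imaging of CellEvent Caspase 3/7 Green signal follows a six-hour exposure, with eight concentrations per chemical. MCF-7 cells grown in DMEM plus 10% fetal bovine serum; activity fitted in both directions against DMSO.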

For the next test, the target named is THRA (gene 7067) (UniProt P10827). As to the kind of experiment: TOX21_TRA_COA_Antagonist_Followup_ratio: Tox21 Thyroid Hormone Receptor alpha Antagonism through Coactivator Recruitment Follow-Up Assay, Ratio (AID 2283953). In a few lines: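 GST-TRα LBD 2.5 nM, BSA 0.10%, + cpd; then FITC-SRC-2 peptide 200 nM + Tb-anti-GST Ab 2 nM. TR-FRET ratio 520/495 nm. Norm: DMSO = 0%, T3 = 100%.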

The target in the next test is THRB (gene 7068) (UniProt P10828). The experiment in a line: TOX21_TRB_COA_Antagonist_Followup_ratio: Tox21 Thyroid Hormone Receptor beta Antagonism through Coactivator Recruitment Follow-Up Assay, Ratio (AID 2283967). Summed up:
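Coactivator recruitment to the GST-tagged TRb ligand-binding domain (5.0 nM) was read as the 520/495 nm TR-FRET ratio, using 200 nM fluorescein SRC-2 peptide and 2 nM terbium anti-GST. Scaled between DMSO and T3 wells; loss of signal fitted.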

Cellular tumor antigen p53 (Homo sapiens), sequence (P04637 whole entry, looked up): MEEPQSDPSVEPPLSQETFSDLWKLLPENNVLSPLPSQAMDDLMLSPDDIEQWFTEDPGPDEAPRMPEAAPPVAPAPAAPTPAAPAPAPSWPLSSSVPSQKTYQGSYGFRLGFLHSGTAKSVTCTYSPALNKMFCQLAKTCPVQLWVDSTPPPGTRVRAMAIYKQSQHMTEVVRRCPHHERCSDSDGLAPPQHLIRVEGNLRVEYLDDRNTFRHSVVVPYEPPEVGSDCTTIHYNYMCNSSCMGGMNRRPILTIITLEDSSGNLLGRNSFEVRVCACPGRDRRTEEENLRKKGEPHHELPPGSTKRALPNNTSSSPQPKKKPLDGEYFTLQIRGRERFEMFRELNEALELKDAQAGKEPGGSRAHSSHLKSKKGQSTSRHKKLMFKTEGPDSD
PGR (gene 5241), sequence (P06401 whole entry, looked up): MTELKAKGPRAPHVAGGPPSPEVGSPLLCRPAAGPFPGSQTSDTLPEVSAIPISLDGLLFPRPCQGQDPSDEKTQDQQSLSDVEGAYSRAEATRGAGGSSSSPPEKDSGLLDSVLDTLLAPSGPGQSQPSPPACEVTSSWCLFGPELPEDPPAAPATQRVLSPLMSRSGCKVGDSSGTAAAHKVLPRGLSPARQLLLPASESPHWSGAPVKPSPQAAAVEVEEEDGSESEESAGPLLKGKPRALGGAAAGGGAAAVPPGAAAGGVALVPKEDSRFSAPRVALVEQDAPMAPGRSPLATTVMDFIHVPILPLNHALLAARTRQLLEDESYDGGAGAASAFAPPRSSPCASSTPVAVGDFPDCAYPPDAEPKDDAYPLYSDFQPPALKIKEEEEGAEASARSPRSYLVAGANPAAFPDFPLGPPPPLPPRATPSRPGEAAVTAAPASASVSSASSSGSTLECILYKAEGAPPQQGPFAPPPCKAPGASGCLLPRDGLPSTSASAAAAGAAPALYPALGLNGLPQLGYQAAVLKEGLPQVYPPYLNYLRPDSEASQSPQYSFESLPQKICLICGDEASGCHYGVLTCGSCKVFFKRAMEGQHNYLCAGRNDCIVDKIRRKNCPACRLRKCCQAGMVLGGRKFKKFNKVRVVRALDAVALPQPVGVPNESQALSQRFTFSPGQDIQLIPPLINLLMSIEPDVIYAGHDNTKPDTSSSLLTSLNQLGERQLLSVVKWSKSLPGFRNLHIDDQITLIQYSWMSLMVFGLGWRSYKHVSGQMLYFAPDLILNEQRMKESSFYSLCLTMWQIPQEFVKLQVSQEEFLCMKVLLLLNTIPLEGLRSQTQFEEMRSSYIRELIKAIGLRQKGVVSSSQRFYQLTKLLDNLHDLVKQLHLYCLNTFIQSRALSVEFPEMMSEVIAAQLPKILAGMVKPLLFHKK
THRA (gene 7067), sequence (P10827 whole entry, looked up, the tested form may be a part): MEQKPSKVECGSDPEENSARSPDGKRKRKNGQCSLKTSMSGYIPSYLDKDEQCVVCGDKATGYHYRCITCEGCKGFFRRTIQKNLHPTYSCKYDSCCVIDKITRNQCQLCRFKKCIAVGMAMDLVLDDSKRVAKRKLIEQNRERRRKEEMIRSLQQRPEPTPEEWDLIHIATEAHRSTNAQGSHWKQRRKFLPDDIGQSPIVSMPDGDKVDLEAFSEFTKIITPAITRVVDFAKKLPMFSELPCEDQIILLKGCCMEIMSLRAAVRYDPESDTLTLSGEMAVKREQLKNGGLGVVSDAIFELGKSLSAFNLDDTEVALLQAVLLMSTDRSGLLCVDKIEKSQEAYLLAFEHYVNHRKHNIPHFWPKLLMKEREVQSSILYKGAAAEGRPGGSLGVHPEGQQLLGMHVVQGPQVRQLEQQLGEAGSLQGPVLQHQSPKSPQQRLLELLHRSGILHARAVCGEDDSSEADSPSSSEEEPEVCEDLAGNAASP
THRB (gene 7068), sequence (P10828 whole entry, looked up, the tested form may be a part): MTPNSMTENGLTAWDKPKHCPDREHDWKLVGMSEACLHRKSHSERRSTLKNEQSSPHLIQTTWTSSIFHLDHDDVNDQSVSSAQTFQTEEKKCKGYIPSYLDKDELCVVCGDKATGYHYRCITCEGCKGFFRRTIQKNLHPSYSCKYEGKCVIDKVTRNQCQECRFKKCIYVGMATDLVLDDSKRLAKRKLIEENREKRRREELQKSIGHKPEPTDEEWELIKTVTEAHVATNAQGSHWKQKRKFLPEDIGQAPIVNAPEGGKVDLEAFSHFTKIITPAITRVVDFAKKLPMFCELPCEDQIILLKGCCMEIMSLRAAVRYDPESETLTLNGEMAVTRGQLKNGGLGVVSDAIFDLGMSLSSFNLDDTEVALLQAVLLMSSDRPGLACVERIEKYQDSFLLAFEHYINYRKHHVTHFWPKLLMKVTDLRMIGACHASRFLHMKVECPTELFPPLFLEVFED

In the case of `Cc1cc(-n2c(=O)[nH]c(=O)n(C)c2=O)ccc1Oc1ccc(S(=O)(=O)C(F)(F)F)cc1`, the molecule was classed as inactive in test [1], in test [2], in [3], in test [4], in [5] and in test [6]. Moreover, the call in test [7] and in test [8] was inactive.

On to `CCC[C@@]1(CCc2ccccc2)CC(O)=C([C@H](CC)c2cccc(NS(=O)(=O)c3ccc(C(F)(F)F)cn3)c2)C(=O)O1`, for which the result in test [1], in test [2], in test [3], in [4], in test [5] and in [6] was inactive. Besides, the call in test [7], in [8], in [9] and in test [10] was inactive.

With `CNC(=O)c1cc(Oc2ccc(NC(=O)Nc3ccc(Cl)c(C(F)(F)F)c3)cc2)ccn1`, the result in [1], in test [3], in test [5], in [7] and in test [8] was inactive. Further, the AC50 in [2] is 7.13 µM (active); in test [4], 5.52 µM (active); in [6], 6.76 µM (active).

With `COC(=O)C1=C(C)NC(C)=C(C(=O)OCC(C)=O)C1c1ccccc1[N+](=O)[O-]` (centres undefined), the call in test [1], in [2], in [3], in test [4], in [5] and in test [6] was inactive. In addition, the result (in test [7]; in test [8]; with PGR (gene 5241) [11]; in [12]; in test [13]; in test [15]) was inactive. In addition, the AC50 in the test with PGR (gene 5241) [14] is 21.5 µM (active).

In the case of `Clc1cccc(Cl)c1NC1=NCCN1`, the result in test [1], in test [2], in [3], in [4], in [5] and in test [6] was inactive. Moreover, the molecule was called inactive in test [7], in test [8], in test [16] and in test [17].

With `CCOC(=O)n1ccn(C)c1=S`, the call in test [1], in [2], in test [3], in test [4], in [5] and in test [6] was inactive. The molecule was classed as inactive in [7], in [8], in test [16] and in test [17].

Consider `COc1ccc(Cl)cc1C(=O)NCCc1ccc(S(=O)(=O)NC(=O)NC2CCCCC2)cc1`, for which the outcome in test [1], in test [2], in test [3], in [4], in [5] and in [6] was inactive. The result in test [7], in test [8], in [16] and in [17] was inactive.

With `Cc1cc(Nc2ccccc2C(=O)O)ccc1Cl`, the call (in [1]; in test [3]; in [4]; in [7]; with THRA (gene 7067); in [9]) was inactive. In addition, the result (in the test with THRB (gene 7068); in test [10]) was inactive. For the same molecule, the AC50 in test [2] was 8.52 µM (active); in [5], 31.9 µM (active); in [6], 17.4 µM (active); in test [8], 23 µM (active).

As to `Cc1c(O)cccc1C(=O)N[C@@H](CSc1ccccc1)[C@H](O)CN1C[C@H]2CCCC[C@H]2C[C@H]1C(=O)NC(C)(C)C`, the AC50 in test [1] is 36.3 µM (active) and 18.7 µM (active); in test [2], 44.9 µM (active) and 20.2 µM (active); in [3], 21.6 µM (active) and 21.1 µM (active); in [4] it was 43.8 µM (active) and 38.2 µM (active); in test [5] it was 27.9 µM (active); in test [6], 66.8 µM (active) and 35.3 µM (active). Also, the AC50 in test [7] is 33.1 µM (active) and 19.5 µM (active); in test [8] it was 46.8 µM (active) and 23.1 µM (active).

In general, AC50 refers to the concentration giving half of the maximal activity seen.
